# Assay results reported in PMC9426499.
# Target: ParRC(pCW3) (Clostridium perfringens plasmid pCW3, UniProt Q1PLJ8 1-87)
# Test: SPR; high values mean tight binding
# Details: protein: recombinant; tags: C-terminal His6; chain copies: 4; label: 3' 20-nt overhang of comp strand annealed to immobilized 5'-biotin ReDCaT linker; dsDNA, one strand shown
row,Sequence,binding signal [RU]
1,ATCACAATTTTACGTAATGACAGTTTGTTG,54.7
2,ACAATTTTACATAATAGAAAGGATTGATAA,4.3
3,AATATAAAAACATAAACATCACAATTTTAC,155
4,CATAAACATCACAATTTTACGTAATTTAGA,348
5,ATTTTACGGAAAATGCTTGATTTAGATTGA,9.2
6,TTTTGCAAGTAAAAAACATCACAATTTTAC,217
7,ACAATTTTACGTAATTTAGATTTTGCAAGT,48.4
8,AAACATCACAATTTTACGGAAAATGCTTGA,282
9,AAAATGAAAAAAACATCACAATTTTACGGA,250
10,GTAATTTAGATTTTGCAAGTAAAAAACATC,42.6
11,AAAAAACATCACAATTTTACATAATAGAAA,311
12,AATTAAAAACATCACAATTTTACGTAATGA,256
13,AATTTTACATAATAGAAAGGATTGATAAAA,3.1
